Bioassay records from PubChem BioAssay.
DT40 TDP1 no CPT: qHTS for Inhibitors of human tyrosyl-DNA phosphodiesterase 1 (TDP1): qHTS in cells in absence of CPT; DT40 Tdp1-/- hTDP1 cells, no CPT, ATP luminescence, 48 h; Potency, µM (highest dose often 46.2 µM), hits mostly inhibitors; actives 15% (n = 420,000); also: nearly all actives have a fitted effect of over 55% in size
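Seeded 400 DT40-hTDP1 cells/well (vehicle DMSO, no 20 nM CPT); pinned compounds; ≥48 hr at 37 °C; CellTiter-Glo luminescence as viability measure.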
HT1080NT lethal: qHTS for induction of synthetic lethality in tumor cells producing 2HG: qHTS for the HT-1080-NT fibrosarcoma cell line. HT-1080-NT fibrosarcoma viability, CellTiter-Glo ATP luminescence, 48 h. Potency, µM (series often up to 46.1 µM), actives largely listed as cytotoxic. actives 1.6% (n = 360,000);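 also: NT is the 2HG producing partner of a matched IDH1 knockdown line; nearly all actives have a fitted effect of over 55% in size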
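Compounds were tested in concentration-response format on HT-1080-NT cells for 48 hours at 37 degrees C. Cell viability came from CellTiter-Glo luminescence; curves were classified by r2, response magnitude and activity.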
HT1080 IDH1KD tx: qHTS for induction of synthetic lethality in tumor cells producing 2HG: qHTS for the HT-1080-IDH1KD cell line. HT-1080 IDH1 knockdown viability, ATP luminescence, 48 h. Potency, µM (highest dose often 46.1 µM), most hits filed as cytotoxic. actives 2% (n = 360,000). AID 686971, 2013
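% activity derives from luminescence (CellTiter-Glo), normalised to DMSO and no-cell wells. HT-1080-IDH1KD cells, 750/well, had 48 h compound exposure at 37 °C.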
TDP1 cell CPT: qHTS for Inhibitors of human tyrosyl-DNA phosphodiesterase 1 (TDP1): qHTS in cells in presence of CPT | chicken DT40 Tdp1-/-;hTDP1 cells + 20 nM CPT, ATP luminescence, 48 h | Potency, µM (top dose mostly 46.2 µM), actives largely listed as inhibitors | actives 12% (n = 420,000) | AID 686979, 2013; also: nearly all actives have a fitted effect of over 55% in size
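Chicken DT40 Tdp1-/- cells complemented with human TDP1, 400 cells/well, exposed to compounds plus 20 nM camptothecin for at least 48 h at 37 C; viability read as ATP content by CellTiter-Glo luminescence.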
IL-1B inflam inh: qHTS for Inhibitors of Inflammasome Signaling: IL-1-beta AlphaLISA Primary Screen; activity change, % at 57.5 µM; actives 4.7% (n = 360,000); THP-1 LPS/ATP IL-1B secretion, AlphaLISA, 16 h; stronger effect = lower value; in the data active = activity change below about -50%; inconclusive = mostly about -30% to -49%
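Secreted IL-1B measured by AlphaLISA bead assay after 16 h compound exposure of THP-1 cells; compounds (final up to 57.5 uM) added 1 h before LPS (250 ng/mL) and ATP (1.25 mM) stimulation; lower signal means less secretion.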
ALOX12 inh: Primary qHTS assay for inhibitors of human arachidonate 12S-lipoxygenase (ALOX12): Round 2. actives 1.1% (n = 580,000). purified 12hLO, xylenol orange hydroperoxide absorbance. AID 1671190, 2021. Potency, µM (highest dose often 108 µM), most hits filed as inhibitors
Target sequence (P18054 whole entry, looked up): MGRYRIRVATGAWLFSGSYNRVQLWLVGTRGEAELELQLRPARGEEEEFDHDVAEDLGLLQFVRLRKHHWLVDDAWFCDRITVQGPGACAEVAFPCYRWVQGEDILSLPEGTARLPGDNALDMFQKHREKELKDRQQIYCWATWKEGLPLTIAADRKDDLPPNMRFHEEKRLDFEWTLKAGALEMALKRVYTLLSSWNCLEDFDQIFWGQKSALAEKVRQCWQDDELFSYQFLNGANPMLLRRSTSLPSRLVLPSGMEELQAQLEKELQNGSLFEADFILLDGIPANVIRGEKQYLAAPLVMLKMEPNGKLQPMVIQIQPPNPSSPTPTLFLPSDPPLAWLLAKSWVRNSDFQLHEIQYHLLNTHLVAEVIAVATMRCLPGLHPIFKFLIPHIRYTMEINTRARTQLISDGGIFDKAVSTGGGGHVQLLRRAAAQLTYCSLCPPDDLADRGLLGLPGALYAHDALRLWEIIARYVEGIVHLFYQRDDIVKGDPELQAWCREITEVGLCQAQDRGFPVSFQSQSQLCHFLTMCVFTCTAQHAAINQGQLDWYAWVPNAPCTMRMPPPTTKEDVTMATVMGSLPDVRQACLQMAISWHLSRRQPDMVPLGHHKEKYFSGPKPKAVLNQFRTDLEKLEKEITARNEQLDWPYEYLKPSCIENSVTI
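Hydroperoxide product was detected by ferrous iron/xylenol orange as the 573 to 405 nm absorbance ratio. Arachidonic acid at 40 uM (final) was turned over for 30 min at room temperature by 150 nM human 12hLO, pH 7.0 Hepes buffer, after 15 min compound preincubation.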
Large screens that a line does not name were inactive. The entries come from a sample that favours hits as a whole. Unless noted, calls follow the shape of the dose curve; as a rule, active = well fitted curve in the direction sought with a large enough effect; inconclusive = small, poorly fitted or top-dose-only effect, or another doubt; inactive = no such curve, though single readings can be large; an effect the other way counts as inactive or inconclusive.

CCCS(=O)(=O)N1C[C@@H](Oc2cccnc2)C[C@@H]1C(=O)NC	none (no result: DT40 TDP1 no CPT, HT1080NT lethal, HT1080 IDH1KD tx, TDP1 cell CPT, IL-1B inflam inh)
COc1cc(/C=N/O)ccc1Oc1ccc([N+](=O)[O-])cc1[N+](=O)[O-]	DT40 TDP1 no CPT 18µM, TDP1 cell CPT inconclusive
COc1cc(CCC2CCN(C(=O)Nc3ccccc3OC)CC2)cc(OC)c1	none (no result: DT40 TDP1 no CPT, HT1080NT lethal, HT1080 IDH1KD tx, TDP1 cell CPT, IL-1B inflam inh)
CC(=O)N1CCc2nn(CC(=O)N3CCN(c4ccccc4)CC3)c(=O)cc2C1	none (no result: DT40 TDP1 no CPT, HT1080NT lethal, HT1080 IDH1KD tx, TDP1 cell CPT, IL-1B inflam inh)
COc1cc(C2CC(=O)c3c([nH]c(C(=O)OC4CCCC4)c3C)C2)cc(OC)c1OC (configuration not stated)	DT40 TDP1 no CPT 1.84µM, TDP1 cell CPT 1.64µM (no result: HT1080NT lethal, HT1080 IDH1KD tx, IL-1B inflam inh)
Cc1cccc(CN2CCN(C3CN(Cc4cn(Cc5cccc(Cl)c5)nn4)S(=O)(=O)C3)CC2)c1 (configuration not stated)	DT40 TDP1 no CPT 15µM, TDP1 cell CPT 18µM, ALOX12 inh inconclusive
COc1cccc(-c2cc3c(=O)n(CCNC(=O)c4ccccn4)ccn3n2)c1	none (no result: DT40 TDP1 no CPT, HT1080NT lethal, HT1080 IDH1KD tx, TDP1 cell CPT, IL-1B inflam inh)
CS(=O)(=O)c1nc(S(=O)(=O)c2ccc(Cl)cc2)c(N2CCC(C(N)=O)CC2)s1	DT40 TDP1 no CPT inconclusive, TDP1 cell CPT inconclusive, IL-1B inflam inh -79
O=C(OCc1csc(Nc2ccccc2)n1)c1ccc(Cl)cc1	none
COc1ccc(NC(=O)c2cc(-c3cc(Cl)ccc3OC)n[nH]2)cc1OC	DT40 TDP1 no CPT inconclusive, HT1080NT lethal inconclusive, HT1080 IDH1KD tx inconclusive, TDP1 cell CPT 21µM, IL-1B inflam inh -65
CCCCNC(=O)c1cn(-c2ccc(OCC)cc2)c(=O)c2cc(OC)c(OC)cc12	DT40 TDP1 no CPT inconclusive, TDP1 cell CPT inconclusive
CCc1nc(CN2CC[C@@H](c3ccc4c(c3)OCO4)[C@H](O)C2)c(C)[nH]1	none (no result: DT40 TDP1 no CPT, HT1080NT lethal, HT1080 IDH1KD tx, TDP1 cell CPT, IL-1B inflam inh)
CCCCC[C@@H](C)N1C[C@H](COCc2ccccc2)Oc2cc(N3CC[C@@H](O)C3)ccc2S1(=O)=O	DT40 TDP1 no CPT 21µM, HT1080NT lethal inconclusive, HT1080 IDH1KD tx inconclusive, TDP1 cell CPT inconclusive, ALOX12 inh inconclusive
CCCC1NC(=O)c2cc3ccccc3cc2-n2c1nc1ccc(C)cc1c2=O (configuration not stated)	DT40 TDP1 no CPT 18µM, TDP1 cell CPT inconclusive
COc1ccc(NC(C)=O)cc1CNC(=O)COc1ccccc1C(=O)Nc1cccc(C)c1C	DT40 TDP1 no CPT 4.1µM, TDP1 cell CPT inconclusive
CC(=O)N1CCN(c2ccc(NC(=O)C(C)Oc3ccc(Cl)cc3Cl)cc2)CC1 (configuration not stated)	DT40 TDP1 no CPT 20.6µM, TDP1 cell CPT inconclusive
Cc1cccc(NC(=O)CN2CCC(C(=O)c3ccc4c(c3)OCCO4)CC2)c1	DT40 TDP1 no CPT 16µM, TDP1 cell CPT inconclusive, IL-1B inflam inh inconclusive
COCCOC(=O)c1[nH]c2c(c1C)C(=O)CC(c1ccc(OC)c(OC)c1)C2 (configuration not stated)	TDP1 cell CPT inconclusive
COc1ccc(N2C(=O)C3(CCCCC3)C2C(=O)N2CCN(c3ccccn3)CC2)cc1 (configuration not stated)	none (no result: DT40 TDP1 no CPT, HT1080NT lethal, HT1080 IDH1KD tx, TDP1 cell CPT, IL-1B inflam inh)
CCN1C(=O)/C(=C\c2nc3ccccc3c(=O)n2CC)c2ccccc21	DT40 TDP1 no CPT 29µM, TDP1 cell CPT 16µM, IL-1B inflam inh -86
COc1ccc(C2Cn3nnc(-c4nc(-c5ccc(Br)cc5)no4)c3CO2)cc1 (configuration not stated)	none (no result: DT40 TDP1 no CPT, HT1080NT lethal, HT1080 IDH1KD tx, TDP1 cell CPT, IL-1B inflam inh)
CC(=O)/C(=N\Nc1ccccc1)Oc1ccc([N+](=O)[O-])cc1	none
Cc1ccc(OC(C)C(=O)N2CCC(c3nc4ccccc4o3)CC2)cc1C (configuration not stated)	none (no result: DT40 TDP1 no CPT, HT1080NT lethal, HT1080 IDH1KD tx, TDP1 cell CPT, IL-1B inflam inh)
Cc1cc(NC(=O)COc2cccc(Oc3ccccc3)c2)no1	DT40 TDP1 no CPT inconclusive, HT1080NT lethal inconclusive, HT1080 IDH1KD tx inconclusive, TDP1 cell CPT 13µM
CCn1c(=O)c2c(nc(-n3nc(C)c(C)c3C)n2CC)n(C)c1=O	none (no result: DT40 TDP1 no CPT, HT1080NT lethal, HT1080 IDH1KD tx, TDP1 cell CPT, IL-1B inflam inh)
